# The list is not random: actives were taken first. Their share in the collection is about 5.8%.
# KB-3-1 tox – qHTS assay for MDR1-selective chemotherapeutics: Primary screen using the parental adenocarcinoma cell KB-3-1 | Potency, µM (top dose mostly 46.1 µM), most hits filed as cytotoxic | KB-3-1 viability, CellTiter-Glo ATP luminescence, 72 h | 400,000 tested, 1.4% active; further: on the % scale 0 is the no-effect control and ±100 the full control effect; nearly all actives have a fitted effect of over 60% in size
#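 Multi-concentration cytotoxicity screen in KB-3-1 cells grown in DMEM lacking phenol red with 10% FBS. After 72 h at 37 °C with compound, ATP-dependent luminescence was recorded.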
# PINK1 modulator – A Quantitative High throughput Screen to Identify Chemical Modulators of PINK1 Expression | PINK1 immunofluorescence, high-content cytometry, 24 h | Potency, µM (doses to about 76.6 µM), without a hit: top-dose activation (PINK1 increase), hits mostly activators | 410,000 tested, 0.2% active | AID 624263, 2012; active means well fitted activation curve with a large enough effect; inconclusive means small, poorly fitted or top-dose-only effect; cell line not stated here; further: % of control where 0% means no effect; nearly all actives have a fitted effect of over 65% in size
#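 Readout is PINK1 immunofluorescence, quantified alongside mitochondrial, cell and nuclear markers by laser-scanning microplate cytometry. Cells from a stable line were exposed to compound titrations (5 concentrations) for 24 hours, with CCCP controls.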
# MCF10A rerep – A quantitative high throughput screen for small molecules that induce DNA re-replication in MCF 10a normal breast cells. MCF 10A DNA re-replication, Hoechst nuclear intensity, 48 h. Potency, µM (highest dose often 46.1 µM), for inactives: top-dose activity, positive = re-replication, most hits filed as activators. 350,000 tested, 2.9% active. AID 624296, 2012; further: % of control where 0% means no effect; nearly all actives have a fitted effect of over 50% in size
# KB-V1 cytotox – qHTS assay for MDR1-selective chemotherapeutics: Primary screen using the drug-selected MDR subline cells KB-V1; KB-V1 MDR cells viability, CellTiter-Glo, 72 h; Potency, µM (doses to about 46.1 µM), usual class: cytotoxic; 400,000 tested, 3.4% active; AID 1347076, 2019; further: on the % scale 0 is the no-effect control and ±100 the full control effect; nearly all actives have a fitted effect of over 60% in size
#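 Cytotoxicity via CellTiter-Glo luminescence after 72 h compound exposure at 37 degrees C. Cells: drug-selected KB-V1 line, DMEM phenol-red free plus 10% FBS. Compounds tested at multiple concentrations; normalized data fitted to concentration-effect curves.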
# SW480 rereplic – A quantitative high throughput screen for small molecules that induce DNA re-replication in SW480 colon adenocarcinoma cells | SW480 DNA re-replication, Hoechst DNA content imaging, 48 h | Potency, µM (highest dose often 46.1 µM), for the others: at the top dose re-replication activation, actives largely listed as activators | 340,000 tested, 1.8% active | AID 624297, 2012; further: % of control where 0% means no effect; nearly all actives have a fitted effect of over 55% in size
#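 Compounds, transferred as 23 nL by pin tool, were incubated with cells for 48 hr; DNA content per nucleus was then quantified by Hoechst staining and fluorescence plate imaging.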
# 12-LOX inh – Primary qHTS assay for inhibitors of human arachidonate 12S-lipoxygenase (ALOX12): Round 2 | Polyunsaturated fatty acid lipoxygenase ALOX12 (Homo sapiens), P18054 | Potency, µM (doses to about 108 µM), without a hit: top-dose activity change, negative = inhibition, usual class: inhibitors | 580,000 tested, 1.1% active | purified 12hLO, xylenol orange hydroperoxide absorbance; further: on the % scale 0 is the no-effect control and ±100 the full control effect
# Target sequence (P18054 whole entry, looked up): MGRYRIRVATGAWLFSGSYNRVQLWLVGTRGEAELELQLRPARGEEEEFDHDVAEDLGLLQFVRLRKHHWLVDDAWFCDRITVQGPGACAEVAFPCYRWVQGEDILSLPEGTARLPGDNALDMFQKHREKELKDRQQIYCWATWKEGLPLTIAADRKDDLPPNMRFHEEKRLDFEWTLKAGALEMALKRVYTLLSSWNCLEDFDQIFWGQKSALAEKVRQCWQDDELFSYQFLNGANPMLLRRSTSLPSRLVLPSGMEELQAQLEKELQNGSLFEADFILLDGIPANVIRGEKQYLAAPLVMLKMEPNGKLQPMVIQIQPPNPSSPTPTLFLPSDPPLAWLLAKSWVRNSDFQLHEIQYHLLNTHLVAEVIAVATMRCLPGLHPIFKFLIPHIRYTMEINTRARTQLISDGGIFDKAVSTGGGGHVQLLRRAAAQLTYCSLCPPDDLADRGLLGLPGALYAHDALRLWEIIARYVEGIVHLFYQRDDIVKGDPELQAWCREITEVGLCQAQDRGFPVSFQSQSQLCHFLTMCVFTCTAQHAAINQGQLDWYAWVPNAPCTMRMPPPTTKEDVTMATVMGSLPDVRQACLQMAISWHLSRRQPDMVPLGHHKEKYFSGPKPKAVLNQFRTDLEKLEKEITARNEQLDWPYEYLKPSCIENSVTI
#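 Hydroperoxide product was detected by ferrous iron/xylenol orange as the 573 to 405 nm absorbance ratio. Arachidonic acid at 40 uM (final) was turned over for 30 min at room temperature by 150 nM human 12hLO, pH 7.0 Hepes buffer, after 15 min compound preincubation.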
# * hit, by the source's call; i = inactive; ? = inconclusive; / = no result given; [ ] = another dose, or the depositor's remark. Unless noted, the call rests on the fitted dose curve; in most records, active means well fitted curve in the direction sought with a large enough effect; inconclusive means small, poorly fitted or top-dose-only effect, or another doubt; inactive means no such curve, though single readings can be large; an effect the other way counts as inactive or inconclusive. Potency means the concentration at half of the fitted maximal effect.
SMILES,KB-3-1 tox,PINK1 modulator,MCF10A rerep,KB-V1 cytotox,SW480 rereplic,12-LOX inh
O=S(=O)(Nc1ccc2c(c1)OCCO2)c1cccc2cccnc12,i,2%,-4%,16µM*,-8%,-11%
COc1cccc(CCC(=O)N2CCC3(CC2)CCC(O)(CN(C)C)CC3)c1,/,/,/,/,/,55%
COc1ccc(CNC(=O)C[C@@H]2C[C@@H](C(C)C)[C@H](CNC(=O)c3cccnc3)C=C2C)cc1,/,/,/,/,/,4%
CCOc1ccccc1OCCC(=O)Nc1cccc2cccnc12,/,/,/,/,/,10%
CN(C)S(=O)(=O)c1cccc(NC(=O)c2cncc(Br)c2)c1,i,2%,?,15µM*,-12%,-19%
CCN(CC)CCCNC(=O)C(C)n1nc(C)c2sc3ccccc3c2c1=O (centres undefined),i,-1%,-1%,i,-6%,-7%
COc1ccc(C2c3c(-c4ccccc4O)n[nH]c3C(=O)N2CCO)cc1OC (centres undefined),/,/,/,/,/,22%
O=C(NC1CCCCC1)C(c1cccs1)N(C(=O)Cc1c[nH]c2ccccc12)c1ccc(F)cc1 (centres undefined),i,/,1%,i,0%,-20%
Cc1ccc(S(=O)(=O)Nc2nc3ccc(N)cc3s2)cc1,i,0%,-4%,i,-7%,-29%
Cc1ccccc1N1C(=O)CN(Cc2sccc2C)C1=S,?,0%,10%,3.3µM*,?,-24%
c1cnc(N2CCN(c3nc4ccccc4n4cnnc34)CC2)nc1,?,0%[38.3 µM],-3%,7.3µM*,-10%,10%
Cc1ccc(Cl)cc1N1CCN(C(=O)CCNS(=O)(=O)c2ccc3[nH]c(=O)ccc3c2)CC1,/,/,/,/,/,17%
CCCCn1c2c(c(=N)c3c1CCC3)CCC2,4.1µM*,0%,2%,i,-3%[9.22 µM],0%
O=C(Cc1cccs1)Nc1ccc(-c2nc3cc(Cl)ccc3o2)cc1,/,/,/,/,/,6%
CCN1CCN(c2ccc(S(=O)(=O)N3CCCCC3)cc2NC(=O)c2ccc([N+](=O)[O-])o2)CC1,?,-2%,?,?,7.3µM*,?
Cc1ccc(CCNC(=O)c2c(C)nn(-c3ccc(F)cc3)c2-n2cccc2)cc1,3.3µM*,0%,/,5.8µM*,/,-33%
Cn1c(=O)c2c(nc(SCC(=O)c3cccs3)n2Cc2ccc(F)cc2)n(C)c1=O,i,2%[38.3 µM],7%,?,2%,2%
O=C(NCCC1CCCCN1S(=O)(=O)c1ccc(Cl)cc1)C(=O)NCc1ccncc1 (centres undefined),i,-3%,-39%,i,3%,-4%
O=C(Nc1ccc(F)cc1F)C1=C(N2CCOCC2)c2ccccc2S1(=O)=O,/,/,/,/,/,31%
CCc1c(C)nc2cc(-c3ccc(OC)c(OC)c3)nn2c1NCC1CC1,?,3%,21µM*,5.2µM*,-1%,-11%
COC(=O)c1ccccc1S(=O)(=O)N1CCC(C(=O)OC(C)C(=O)Nc2ccccc2OC)CC1 (centres undefined),i,2%,4%,i,1%,?
Cn1c(=O)n(Cc2ccccc2)c(=O)c2c1nc1n2CCN1Cc1ccco1,i,6%,0.73µM*,i,?,-10%
COc1ccccc1N1CCN(C(=O)c2oc3ccc(Br)cc3c2C)CC1,10µM*,5%,16µM*,13µM*,?,-15%
CN1CCN(C2=Cc3ccc(Cl)cc3Sc3ccc(F)cc32)CC1,i,5%,?,?,4µM*,-25%
COC(=O)c1ccc(C2c3c(-c4cccc(OC)c4)n[nH]c(=O)c3Nc3nnnn32)cc1 (centres undefined),/,/,/,/,/,-26%
COCC1CN(C)CC12CCN(S(=O)(=O)c1ccc3c(c1)CCC3)CC2 (centres undefined),/,/,/,/,/,-26%
Cc1ccc2nc(-c3ccc(NC(=S)NCC(C)(C)CN(C)C)cc3)sc2c1,i,?,18µM*,?,?,12%

# High-throughput results as filed in PubChem BioAssay.
